Assay [1] has as its target Estrogen receptor beta (Homo sapiens) (UniProt Q92731). Kind of assay: OT_ER_ERbERb_1440: Odyssey Thera (OT) 24-hour HEK293T Protein-Complementation Assay for Estrogen Receptor-beta/-beta Homodimer (AID 2283380).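 Also: scored as signal increase over DMSO baseline for both agonists and antagonists.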 The method in brief:
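HEK293T cells stably expressing ER beta LBD (aa 310-547) homodimer fragment-complementation reporter, dosed 24 h. Cells formaldehyde-fixed, Draq5-stained; gain in nuclear (agonist) or nuclear plus cytoplasmic (antagonist) fluorescence versus DMSO read by laser scanning cytometry.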

The target of assay [2] is Estrogen receptor (Homo sapiens) (UniProt P03372). The experiment in a line: OT_ERa_GFPERaERE_0480: Odyssey Thera (OT) 8-hour HeLa Transcription Induction Assay for Estrogen Receptor (AID 2283381; active = hit-call score of the fitted dose curve at least 0.9, where 1 is the maximum; inactive = score below 0.9). The method in brief: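 Fluorescence microscopy with high-content image analysis measures ERE-driven GFP induction in HeLa cells at 8 h post-dose. Increases fitted against DMSO baseline.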

Assay [3] has the same target. The experiment in a line: OT_ERa_GFPERaERE_0120: Odyssey Thera (OT) 2-hour HeLa Transcription Induction Assay for Estrogen Receptor (AID 2283382). The method, boiled down: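 Fluorescence-microscopy images of the GFP-ERα/ERE reporter, scored by high-content image algorithms, give the readout. HeLa exposure lasted 2 h, and only signal increase over DMSO was fitted.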

Assay [4] concerns the target Bile acid receptor (Homo sapiens) (UniProt Q96RI1). The experiment in a line: OT_FXR_FXRSRC1_1440: Odyssey Thera (OT) 24-hour HEK293T Protein-Complementation Assay for Farnesoid X receptor/SRC-1 Co-activator (AID 2283384). The method, boiled down:
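Protein-fragment complementation: FXR and SRC-1 fused to reporter fragments that reassemble on interaction, read by fluorescence intensity. Human HEK293T cells measured 24 h post-dose; positive-direction fit versus DMSO.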

The target of assay [5] is Retinoic acid receptor RXR-alpha (Homo sapiens) (UniProt P19793). The experiment in a line: OT_NURR1_NURR1RXRa_0480: Odyssey Thera (OT) 8-hour HEK293T Protein Complementation Assay for Nurr1/retinoid X receptor (RXR) (AID 2283385). The method in brief:
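Interaction of Nurr1 with RXRα read as reconstituted reporter fluorescence in a HEK293T fragment-complementation system, 8 h post-treatment; increase over DMSO baseline analysed.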

For assay [6] the target is unchanged. Kind of assay: OT_NURR1_NURR1RXRa_1440: Odyssey Thera (OT) 24-hour HEK293T Protein Complementation Assay for Nurr1/retinoid X receptor (RXR) (AID 2283386). The method, boiled down:
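Gain in fluorescence, fitted relative to DMSO, reflects Nurr1–RXRα association in HEK293T cells after 24 h dosing. Bait and prey are each linked to a reporter-protein fragment that reassembles on interaction.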

Assay [7] concerns the target Peroxisome proliferator-activated receptor gamma (Homo sapiens) (UniProt P37231). The experiment in a line: OT_PPARg_PPARgSRC1_0480: Odyssey Thera (OT) 8-hour Protein-Complementation Assay for Peroxisome Proliferator-activated Receptor Gamma / SRC-1 Co-activator (AID 2283387).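 Also: nuclear to cytoplasmic split Venus YFP fluorescence ratio reporting PPARg SRC-1 interaction.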 The method, boiled down:
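Protein-fragment complementation of split Venus YFP reports PPARg/SRC-1 interaction in HEK293T (transfected 48 h before treatment), exposed 8 h. Readout: N/C fluorescence ratio at 488 nm from imaging, Draq5 for segmentation, positive fit relative to DMSO.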

Assay [8] shares this target. The experiment in a line: OT_PPARg_PPARgSRC1_1440: Odyssey Thera (OT) 24-hour Protein-Complementation Assay for Peroxisome Proliferator-activated Receptor Gamma/ SRC-1 Co-activator (AID 2283388).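 Also: nuclear to cytoplasmic ratio of reconstituted Venus YFP fluorescence in fixed imaged cells.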 The method in brief: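 Transient HEK293T, YFP fragments 1-158/159-239 (mutant IFP1/IFP2) fused to PPARg/SRC-1; 24 h dosing; fix 4% formaldehyde, Draq5; Opera imaging 488/635 nm; N/C ratio, gain vs DMSO.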

A short description of assay [9]: CEETOX_H295R_11DCORT: CeeTox H295R High-throughput Steroidogenesis Assay for 11-Deoxycortisol (11DCORT) (AID 2283432; active = hit-call score of the fitted dose curve at least 0.9, where 1 is the maximum; inactive = score below 0.9;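 as to AC50: 11-deoxycortisol secreted into the medium measured by LC-MS/MS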). The conditions noted are these: actives raise or lower the signal. The method in brief:
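Human adrenal H295R cells were prestimulated with 10 uM forskolin for 48 h, then exposed to test chemical (0.1% DMSO final) for 48 h. Medium 11-deoxycortisol was quantified by MTBE extraction and HPLC-MS/MS; bidirectional fitting relative to DMSO.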

Assay [10] in a line: CEETOX_H295R_OHPREG: CeeTox H295R High-throughput Steroidogenesis Assay for OH-Pregnenolone (OHPREG) (AID 2283434; active = hit-call score of the fitted dose curve at least 0.9, where 1 is the maximum; inactive = score below 0.9). The note with it: actives raise or lower the signal. The method in brief: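 H295R, 10 uM forskolin pre-stim 48 h; test chemical 48 h, 0.1% DMSO final. MTBE extraction, reverse-phase C18 HPLC-ESI+ MS/MS of medium. Gain/loss vs DMSO; viability by MTT in same wells.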

The nature of assay [11]: CEETOX_H295R_ANDR: CeeTox H295R High-throughput Steroidogenesis Assay for Androstenedione (ANDR) (AID 2283436; active = hit-call score of the fitted dose curve at least 0.9, where 1 is the maximum; inactive = score below 0.9). The conditions noted are these: actives raise or lower the signal. The method in brief: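 48 h chemical exposure, H295R cells, DMEM/F12 + ITS+ and Nu-Serum. Medium androstenedione: MTBE extraction, C18 reverse-phase HPLC, ESI+ MS/MS. Fit bidirectional vs DMSO; MTT viability in same wells.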

The nature of assay [12]: CEETOX_H295R_CORTIC: CeeTox H295R High-throughput Steroidogenesis Assay for Corticosterone (CORTIC) (AID 2283437; active = hit-call score of the fitted dose curve at least 0.9, where 1 is the maximum; inactive = score below 0.9;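 also: corticosterone secreted into medium quantified by mass spectrometry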). The note with it: actives raise or lower the signal. The method, boiled down:
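48 h forskolin (10 uM) prestim, then 48 h chemical exposure, final DMSO 0.1%. Readout: corticosterone in medium by LC-MS/MS after MTBE extraction. Gain/loss fit vs DMSO; MTT viability in same wells.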

The nature of assay [13]: CEETOX_H295R_CORTISOL: CeeTox H295R High-throughput Steroidogenesis Assay for Cortisol (AID 2283438; active = hit-call score of the fitted dose curve at least 0.9, where 1 is the maximum; inactive = score below 0.9;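 also: cortisol secreted into medium quantified by LC-MS/MS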). The conditions noted are these: actives raise or lower the signal. The method, boiled down: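 Cortisol measured by HPLC-MS/MS after MTBE extraction of medium from H295R cells exposed 48 h to chemical (0.1% DMSO), following 48 h prestimulation with 10 uM forskolin. Viability assessed by MTT in the same wells.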

Assay [14] can be described thus: CEETOX_H295R_DOC: CeeTox H295R High-throughput Steroidogenesis Assay for DOC (AID 2283439; active = hit-call score of the fitted dose curve at least 0.9, where 1 is the maximum; inactive = score below 0.9). The note with it: actives raise or lower the signal. The method, boiled down: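 11-Deoxycorticosterone quantified in medium by MTBE extraction and HPLC-MS/MS after 48 h chemical exposure (0.1% DMSO) of forskolin-primed (10 uM, 48 h) H295R cells. Same-well MTT viability; data fitted bidirectionally against DMSO.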

The nature of assay [15]: CEETOX_H295R_ESTRADIOL: CeeTox H295R High-throughput Steroidogenesis Assay for Estradiol (AID 2283440; active = hit-call score of the fitted dose curve at least 0.9, where 1 is the maximum; inactive = score below 0.9;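 also: estradiol secreted into medium quantified by LC-MS/MS after dansyl derivatisation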). The conditions noted are these: actives raise or lower the signal. The method in brief:
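Following OECD 456 with minor changes, H295R cells received 10 uM forskolin for 48 h and then test chemical for 48 h. Hormone output was read by HPLC-MS/MS, with cytotoxic concentrations diluted until MTT viability reached ≥70%.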

Assay [16] concerns the target Bile acid receptor (Homo sapiens) (UniProt Q96RI1). The experiment in a line: OT_FXR_FXRSRC1_0480: Odyssey Thera (OT) 8-hour HEK293T Protein-Complementation Assay for Farnesoid X receptor/SRC-1 Co-activator (AID 2283383). The method in brief:
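Binding of FXR to coactivator SRC-1 was read as fluorescence from a reconstituted split reporter in HEK293T cells, 8 h after chemical addition. Only increases in signal versus DMSO were fit.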

Results filed as inconclusive are left out. Activity calls are given as the source filed them. The calls were made as follows, unless noted: active = hit-call score of the fitted dose curve at least 0.9, where 1 is the maximum; inconclusive = response in the unintended direction; inactive = score below 0.9.

Chain of Bile acid receptor (Homo sapiens) (Q96RI1 whole entry, looked up, the tested form may be a part): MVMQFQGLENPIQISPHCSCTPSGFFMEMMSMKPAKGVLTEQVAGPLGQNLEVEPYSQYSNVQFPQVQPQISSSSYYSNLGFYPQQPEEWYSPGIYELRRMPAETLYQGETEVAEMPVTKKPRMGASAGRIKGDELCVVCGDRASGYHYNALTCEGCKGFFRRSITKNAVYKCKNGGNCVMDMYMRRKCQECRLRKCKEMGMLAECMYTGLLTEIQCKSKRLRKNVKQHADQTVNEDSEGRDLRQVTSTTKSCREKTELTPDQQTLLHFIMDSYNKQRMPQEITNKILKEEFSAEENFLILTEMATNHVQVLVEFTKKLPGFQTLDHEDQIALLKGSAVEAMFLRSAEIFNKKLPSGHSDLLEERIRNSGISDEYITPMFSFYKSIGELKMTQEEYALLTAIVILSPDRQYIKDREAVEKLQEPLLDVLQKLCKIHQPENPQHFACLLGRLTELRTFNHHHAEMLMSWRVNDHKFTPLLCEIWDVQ
Chain of Retinoic acid receptor RXR-alpha (Homo sapiens) (P19793 whole entry, looked up, the tested form may be a part): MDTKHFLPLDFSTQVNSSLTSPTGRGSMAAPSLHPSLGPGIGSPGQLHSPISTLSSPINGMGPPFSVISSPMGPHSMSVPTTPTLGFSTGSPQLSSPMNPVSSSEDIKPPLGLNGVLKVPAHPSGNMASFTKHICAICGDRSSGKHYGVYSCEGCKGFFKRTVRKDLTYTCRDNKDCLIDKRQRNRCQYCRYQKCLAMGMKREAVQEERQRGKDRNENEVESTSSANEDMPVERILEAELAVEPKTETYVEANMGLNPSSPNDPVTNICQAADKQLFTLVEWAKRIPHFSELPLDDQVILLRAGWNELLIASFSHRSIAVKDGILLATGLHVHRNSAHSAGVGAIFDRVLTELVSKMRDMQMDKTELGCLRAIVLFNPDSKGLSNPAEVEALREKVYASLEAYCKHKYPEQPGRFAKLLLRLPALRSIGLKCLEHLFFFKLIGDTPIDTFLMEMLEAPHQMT
Chain of Peroxisome proliferator-activated receptor gamma (Homo sapiens) (P37231 whole entry, looked up, the tested form may be a part): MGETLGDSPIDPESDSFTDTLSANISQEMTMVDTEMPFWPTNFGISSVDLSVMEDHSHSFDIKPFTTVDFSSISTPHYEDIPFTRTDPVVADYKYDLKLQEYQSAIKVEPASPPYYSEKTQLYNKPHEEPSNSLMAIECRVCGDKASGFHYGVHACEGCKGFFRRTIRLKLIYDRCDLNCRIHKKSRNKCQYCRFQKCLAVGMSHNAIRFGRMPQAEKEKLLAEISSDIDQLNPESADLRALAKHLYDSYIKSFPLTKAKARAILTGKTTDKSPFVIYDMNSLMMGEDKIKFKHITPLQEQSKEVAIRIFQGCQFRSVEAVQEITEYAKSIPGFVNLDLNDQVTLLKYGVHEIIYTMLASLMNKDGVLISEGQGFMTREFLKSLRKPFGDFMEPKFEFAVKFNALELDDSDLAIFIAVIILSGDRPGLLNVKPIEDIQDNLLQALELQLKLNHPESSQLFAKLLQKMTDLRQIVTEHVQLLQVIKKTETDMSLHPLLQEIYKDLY
Chain of Estrogen receptor (Homo sapiens) (P03372 whole entry, looked up): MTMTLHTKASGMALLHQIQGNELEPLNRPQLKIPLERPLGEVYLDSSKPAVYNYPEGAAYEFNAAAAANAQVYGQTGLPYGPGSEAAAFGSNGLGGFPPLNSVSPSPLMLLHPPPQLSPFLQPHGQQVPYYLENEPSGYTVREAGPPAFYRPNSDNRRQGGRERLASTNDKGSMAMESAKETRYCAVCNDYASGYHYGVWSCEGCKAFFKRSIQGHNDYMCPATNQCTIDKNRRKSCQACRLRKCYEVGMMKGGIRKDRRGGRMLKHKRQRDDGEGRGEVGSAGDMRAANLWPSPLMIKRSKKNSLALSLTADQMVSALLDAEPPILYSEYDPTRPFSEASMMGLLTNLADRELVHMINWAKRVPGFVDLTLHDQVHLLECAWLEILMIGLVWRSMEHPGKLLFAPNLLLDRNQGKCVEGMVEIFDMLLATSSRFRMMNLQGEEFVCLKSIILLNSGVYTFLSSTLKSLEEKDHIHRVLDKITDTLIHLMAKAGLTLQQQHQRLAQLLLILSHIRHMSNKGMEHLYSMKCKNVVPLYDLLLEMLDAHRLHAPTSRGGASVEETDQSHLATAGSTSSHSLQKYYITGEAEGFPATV
Chain of Estrogen receptor beta (Homo sapiens) (Q92731 whole entry, looked up, the tested form may be a part): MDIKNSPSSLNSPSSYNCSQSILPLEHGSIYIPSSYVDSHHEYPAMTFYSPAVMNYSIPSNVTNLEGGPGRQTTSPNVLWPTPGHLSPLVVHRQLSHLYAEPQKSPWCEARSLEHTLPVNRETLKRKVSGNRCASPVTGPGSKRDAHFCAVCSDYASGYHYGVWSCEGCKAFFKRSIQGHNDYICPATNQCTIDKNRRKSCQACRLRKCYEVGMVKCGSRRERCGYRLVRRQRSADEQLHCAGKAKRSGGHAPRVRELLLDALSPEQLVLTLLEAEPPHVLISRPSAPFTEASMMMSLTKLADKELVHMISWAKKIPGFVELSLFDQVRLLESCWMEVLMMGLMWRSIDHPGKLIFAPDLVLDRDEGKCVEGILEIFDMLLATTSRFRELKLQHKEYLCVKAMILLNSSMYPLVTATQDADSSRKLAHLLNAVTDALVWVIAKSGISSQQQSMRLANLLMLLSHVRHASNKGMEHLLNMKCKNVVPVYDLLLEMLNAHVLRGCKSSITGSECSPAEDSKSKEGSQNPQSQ

For the compound `O=C=NCCCCCCN=C=O`, the compound was classed as inactive in assay [1], in assay [2], in assay [3], in assay [4], in assay [5] and in [6]. In addition, the result in assay [7] and in [8] was inactive.
On to `NC(=O)c1nc(-c2cccc(-c3cc(F)ccc3OCC(F)(F)C(F)(F)F)c2)n[nH]1`, for which the compound was called inactive in assay [1], in assay [2], in [3], in [7], in assay [8] and in [9]. For the same compound, the compound was called inactive in assay [10], in assay [11], in assay [12], in [13], in [14] and in assay [15].
Consider `O=C1O[C@H]([C@@H](O)CO)C(O)=C1O`, for which the result in assay [1], in assay [6], in assay [7] and in assay [8] was inactive.
For `Oc1ccccc1`, the outcome in assay [4], in assay [5], in [6], in assay [7] and in assay [8] was inactive.
In general, AC50 refers to the midpoint of the concentration-response curve, whichever way the signal moves. On to `Cc1cc2c(cc1C(F)(F)F)N(C(=O)Nc1ccc(Oc3cccnc3C)nc1)CC2`, for which the compound was called inactive in assay [1], in assay [2], in assay [3], in assay [6], in [7] and in assay [8]. Moreover, the compound was called inactive in assay [12] and in assay [15]. The AC50 in assay [16] is 19.1 µM (active); in assay [4], 4.55 µM (active); in [5], 29.2 µM (active); in assay [9], 0.381 µM (active); in [10], 0.495 µM (active); in assay [13], 0.588 µM (active). Besides, the AC50 in [14] is 0.227 µM (active).
As to `CCCCCCCC[Si](OCC)(OCC)OCC`, the compound was classed as inactive in assay [1], in assay [5], in [6], in assay [7], in assay [8] and in assay [10]. In addition, the outcome in [12], in assay [13] and in assay [14] was inactive.
Consider `CC(C)(C)c1csc(-c2cc3cc(OCc4ccccc4CC(=O)O)ccc3o2)n1`, for which the outcome in assay [1], in [2], in [3], in assay [16], in [7] and in [8] was inactive. Further, the AC50 in assay [4] is 69.8 µM (active); in assay [5], 2.97 µM (active); in assay [6], 29.1 µM (active).
With `OC12N=C(c3ccccc3)SC1Cc1cc(Cl)ccc12` (stereo unspecified), the compound was classed as inactive in assay [1], in [2], in [3], in assay [5], in [7] and in [8]. Moreover, the result in [10] and in assay [15] was inactive. The AC50 in assay [16] was 71.7 µM (active); in assay [4], 31.4 µM (active); in [6] it was 30 µM (active); in [9], 32.8 µM (active); in assay [12], 17.7 µM (active); in assay [13], 28.5 µM (active). Besides, the AC50 in assay [14] is 17.6 µM (active).
As to `CC[C@H](NC(=O)c1cc(F)ccc1NS(=O)(=O)c1cccc2cccnc12)c1ccccc1`, the compound was called inactive in assay [1], in [2], in assay [3], in assay [4], in [5] and in assay [6]. The compound was classed as inactive in assay [7] and in assay [8]. The AC50 in [16] is 31.9 µM (active).

The values are drawn from PubChem BioAssay (EPA / NIEHS).
